This passage reports Potency results from PubChem BioAssay (NCATS).

SMILES strings stand for the structures. Records with an inconclusive call do not appear. Where a call stands in place of a potency, no number is given. Activity calls are given as the source filed them. Calls come from the whole dose curve; as a rule, active = well fitted inhibition curve with a large enough effect; inconclusive = small, poorly fitted or top-dose-only effect; inactive = flat fitted curve, though single readings scatter.

In this experiment the target is Aldehyde dehydrogenase, mitochondrial (Homo sapiens) (UniProt P05091). Kind of experiment: qHTS for Inhibitors of the Aldehyde Dehydrogenase Family (ALDH2) Primary screen (AID 2061308). Note: nearly all actives have a fitted effect of over 55% in size. Particulars: ALDH2 enzyme inhibition qHTS, 1536-well; series mostly up to 56 µM. A general note: In qHTS, concentration-response curves come from the screen itself.
Consider `Cc1ccc(S(=O)(=O)Nc2cnccc2C(=O)Nc2nc(-c3ccccc3Cl)cs2)cc1`, for which the Potency result was “inactive”.

With `COCc1nn2c(=O)cc(N3CCNCC3)nc2s1`, the Potency result is “inactive”.

For `CCCn1c(C)nc2c(N3CCOCC3)nc(C)nc21`, the Potency entry is “inactive”.

Take `O=C(Nc1ccc(Cl)c(Cl)c1)Nc1nnc(-c2ccncc2)s1`: the Potency result was “inactive”.

With `Cc1ccc(S(=O)(=O)Nc2ccccc2C(=O)Nc2nc(-c3ccccc3)c(C)s2)cc1`, the Potency entry was “inactive”.

`O=[S+]([O-])(Nc1nccs1)c1ccc(NCc2cc(Cl)cc(Br)c2O)cc1`: the Potency entry was “inactive”.

For `Cc1cc(-c2nnc3n2CCC3)c(C)n1-c1ccccc1`, the Potency result was “inactive”.

On to `CCOc1ccc(CCNC(=O)c2csc(Br)n2)cc1OCC`, for which the Potency result is “inactive”.

`COc1cc(F)c(S(=O)(=O)N2CCN(S(=O)(=O)c3ccc4c(c3)OCCO4)CC2)c(F)c1`: the Potency result was “inactive”.

Consider `CC1=C(C(=O)Nc2ccccc2)C(c2ccccc2Cl)N=C(Nc2nc3ccccc3o2)N1` (stereo not drawn), for which the Potency result is “inactive”.

For the molecule `O=S(=O)(c1ccccc1)N1CCN(c2nccc(-c3cccs3)n2)CC1`, the Potency entry is “inactive”.

With `CC(C)c1ccccc1-c1ncc(F)c(NCc2ccc(-c3cccnc3)s2)n1`, the Potency result was “inactive”.

Turning to `Cc1cc(C)nc(NC(=S)N2CCN(c3nc4ccccc4s3)CC2)c1`, the Potency entry was “inactive”.

For the molecule `O=C(Nc1sc2c(c1-c1nc3ccccc3s1)CCNC2)C(F)F`, the Potency result was “inactive”.

Regarding `Cc1cccc(-c2ccc3ncnc(NCc4cccnc4)c3c2)c1`, the Potency result is “inactive”.

In the case of `Cc1ccc(C)c(SC2CS(=O)(=O)c3ccccc32)c1` (stereo not drawn), the Potency entry was “inactive”.

`CCOc1ccc(CCNC(=O)c2cc3sccc3n2Cc2ccccc2)c(F)c1OCC`: the Potency result is “inactive”.

With `Cc1nc(NC2CCCCC2)c2nc(-c3ccccc3)n(CCCN(C)C)c2n1`, the Potency result was “inactive”.
